From the supplement of paper PMC8371130
Counter-ions that a name gives are not always drawn.

Test system: HL-1
Test: relative cell viability (CellTiter-Glo) vs DMSO control (% of DMSO control); higher = more viable cells
Summary of the method: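 One day after HL-1 mouse atrial cardiomyocytes were plated (1000 cells per well, 384-well plates) with compounds at 40, 200, 1000 or 5000 nM in 0.01% DMSO, they were transferred to a hypoxic workstation at 1% O2. After 48 h there, the cells were reoxygenated for 24 h in a normal incubator, and comparison cells stayed in normoxia throughout the same time. Cell viability was quantified with CellTiter-Glo luminescence and normalised to vehicle-treated control cells.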

[1] = oxygen condition: hypoxia 48 h (1% O2) + reoxygenation 24 h, 40 nM
[2] = oxygen condition: hypoxia 48 h (1% O2) + reoxygenation 24 h, 200 nM
[3] = oxygen condition: hypoxia 48 h (1% O2) + reoxygenation 24 h, 1000 nM
[4] = oxygen condition: hypoxia 48 h (1% O2) + reoxygenation 24 h, 5000 nM
[5] = oxygen condition: normoxia 72 h, 40 nM
[6] = oxygen condition: normoxia 72 h, 200 nM
[7] = oxygen condition: normoxia 72 h, 1000 nM
[8] = oxygen condition: normoxia 72 h, 5000 nM

| Compound | relative cell viability [1] | relative cell viability [2] | relative cell viability [3] | relative cell viability [4] | relative cell viability [5] | relative cell viability [6] | relative cell viability [7] | relative cell viability [8] |
| --- | --- | --- | --- | --- | --- | --- | --- | --- |
| CC1(C)[C@@H](OC(=O)CCC(=O)O)CC[C@]2(C)[C@H]3C(=O)C=C4[C@@H]5C[C@@](C)(C(=O)O)CC[C@]5(C)CC[C@@]4(C)[C@]3(C)CC[C@@H]12 [Carbenoxolone Sodium] | 94.3 | 103 | 100 | 108 | 93.6 | 102 | 102 | 107 |
| COc1ccc2[nH]c([S+]([O-])Cc3ncc(C)c(OC)c3C)nc2c1 (stereo not given) [Omeprazole] | 101 | 99.7 | 107 | 110 | 104 | 103 | 103 | 105 |
| CC(Oc1c(Cl)cccc1Cl)C1=NCCN1 (stereo not given) [Lofexidine  HCl] | 99.4 | 101 | 99.6 | 118 | 98.3 | 103 | 89.6 | 108 |
| NC(=O)c1ncn([C@@H]2O[C@H](CO)[C@@H](O)[C@H]2O)n1 [Ribavirin] | 102 | 96.2 | 108 | 101 | 100 | 104 | 109 | 107 |
| CCN(CC)CCOC(=O)C(c1ccccc1)c1ccccc1 [Adiphenine HCl] | 99.1 | 94.2 | 102 | 108 | 101 | 97.4 | 101 | 110 |
| C=CCc1cc(OC)c(O)c(C(=O)NCCO)c1 [Alibendol] | 103 | 102 | 108 | 113 | 101 | 104 | 112 | 115 |
| COc1ccccc1OCCNCC(O)COc1cccc2[nH]c3ccccc3c12 (stereo not given) [Carvedilol] | 93.5 | 110 | 107 | 108 | 104 | 105 | 107 | 107 |
| CS(=O)(=O)c1ccc(C2=C(c3ccccc3)C(=O)OC2)cc1 [Rofecoxib] | 104 | 97.5 | 103 | 107 | 105 | 94.4 | 107 | 109 |
| COC(=O)N[C@H](C(=O)N[C@@H](Cc1ccccc1)[C@@H](O)CN(Cc1ccc(-c2ccccn2)cc1)NC(=O)[C@@H](NC(=O)OC)C(C)(C)C)C(C)(C)C [Atazanavir sulfate] | 104 | 101 | 105 | 108 | 101 | 97 | 98.5 | 116 |
| OCCN(CCO)c1nc(N2CCCCC2)c2nc(N(CCO)CCO)nc(N3CCCCC3)c2n1 [Dipyridamole] | 102 | 107 | 93.7 | 108 | 108 | 98.7 | 98 | 113 |
| CCCC(CCC)C(=O)O [Divalproex sodium] | 98.3 | 109 | 102 | 111 | 99.9 | 106 | 106 | 118 |
| C[C@@H](Oc1cc(-c2cnn(C3CCNCC3)c2)cnc1N)c1c(Cl)ccc(F)c1Cl [Crizotinib] | 94.3 | 92.1 | 99.2 | 70.3 | 98.8 | 98.6 | 87.4 | 52 |
| C#CCC(Cc1cnc2nc(N)nc(N)c2n1)c1ccc(C(=O)N[C@@H](CCC(=O)O)C(=O)O)cc1 (stereo not given in full) [Pralatrexate] | 38.6 | 43 | 37.3 | 38.9 | 44.3 | 42.7 | 46.2 | 41.8 |
| Oc1ccc(OCc2ccccc2)cc1 [Monobenzone] | 99.6 | 114 | 110 | 103 | 107 | 104 | 108 | 99.8 |
| COC(=O)[C@H](c1ccccc1Cl)N1CCc2sccc2C1 [Clopidogrel] | 105 | 103 | 106 | 111 | 108 | 111 | 105 | 119 |
| C[C@]12CC[C@@H]3c4ccc(O)cc4C[C@@H](CCCCCCCCC[S+]([O-])CCCC(F)(F)C(F)(F)F)[C@H]3[C@@H]1CC[C@@H]2O (stereo not given in full) [Fulvestrant] | 102 | 113 | 110 | 122 | 111 | 117 | 122 | 135 |
| OCC(CO)N[C@H]1C[C@](O)(CO)[C@@H](O)[C@H](O)[C@H]1O [Voglibose] | 109 | 117 | 113 | 113 | 105 | 114 | 116 | 115 |
| COc1cc2c(cc1OC)CC(=O)N(CCCN(C)C[C@H]1Cc3cc(OC)c(OC)cc31)CC2 [Ivabradine HCl] | 108 | 106 | 107 | 106 | 105 | 106 | 102 | 106 |

| Compound | relative cell viability [1] | relative cell viability [2] | relative cell viability [3] | relative cell viability [4] | relative cell viability [5] | relative cell viability [6] | relative cell viability [7] | relative cell viability [8] |
| --- | --- | --- | --- | --- | --- | --- | --- | --- |
| C#Cc1cccc(Nc2ncnc3cc(OCCOC)c(OCCOC)cc23)c1 [Erlotinib HCl] | 114 | 107 | 105 | 124 | 112 | 123 | 112 | 113 |
| OC1(c2ccc(Cl)c(C(F)(F)F)c2)CCN(CCCC(c2ccc(F)cc2)c2ccc(F)cc2)CC1 [Penfluridol] | 96.8 | 107 | 96.7 | 116 | 97.8 | 100 | 104 | 120 |
| CN1CCCCC1CCN1c2ccccc2Sc2ccc([S+](C)[O-])cc21 (stereo not given) [Mesoridazine Besylate] | 108 | 106 | 105 | 113 | 97 | 102 | 117 | 115 |
| CN1CCN(CCCN2c3ccccc3Sc3ccc(C(F)(F)F)cc32)CC1 [Trifluoperazine 2HCl] | 102 | 103 | 105 | 114 | 107 | 106 | 103 | 112 |
| CN(C)[C@@H](CCOc1cccc2ccccc12)c1ccccc1 [Dapoxetine hydrochloride] | 96.3 | 102 | 99.8 | 89.2 | 101 | 103 | 104 | 76.3 |
| O=c1oc2c(O)c(O)cc3c(=O)oc4c(O)c(O)cc1c4c23 [Ellagic acid] | 113 | 104 | 114 | 124 | 101 | 113 | 118 | 119 |
| O=C(NC[C@H]1CN(c2ccc(N3CCOCC3=O)cc2)C(=O)O1)c1ccc(Cl)s1 [Rivaroxaban] | 91.5 | 106 | 99.8 | 112 | 99 | 90.8 | 103 | 92.1 |
| COc1ccc(Cl)cc1C(=O)NCCc1ccc(S(=O)(=O)NC(=O)NC2CCCCC2)cc1 [Glyburide] | 103 | 106 | 103 | 104 | 103 | 103 | 108 | 109 |
| Cc1onc(-c2ccccc2)c1-c1ccc(S(N)(=O)=O)cc1 [Bextra] | 101 | 97.9 | 104 | 107 | 103 | 100 | 95.1 | 111 |
| CC(C)(C#N)c1cc(Cn2cncn2)cc(C(C)(C)C#N)c1 [Anastrozole] | 94.2 | 99.5 | 57.7 | 34.5 | 100 | 93.2 | 87.9 | 22.4 |
| CCCNCC(O)COc1ccccc1C(=O)CCc1ccccc1 (stereo not given) [Propafenone] | 97.1 | 105 | 108 | 105 | 107 | 102 | 110 | 103 |
| COc1cc([C@@H]2c3cc4c(cc3[C@@H](O[C@@H]3O[C@@H]5CO[C@@H](C)O[C@H]5[C@H](O)[C@H]3O)[C@H]3COC(=O)[C@H]23)OCO4)cc(OC)c1O [Etoposide] | 85.7 | 67.1 | 46.6 | 19.1 | 91.3 | 60.8 | 40 | 13.9 |
| CN(C)CCc1c[nH]c2ccc(Cn3cncn3)cc12 [Rizatriptan Benzoate] | 103 | 108 | 110 | 107 | 109 | 104 | 110 | 113 |
| Nc1ccc(C(=O)O)c(O)c1 [Aminosalicylate sodium] | 95.2 | 102 | 102 | 108 | 105 | 105 | 114 | 108 |
| CNS(=O)(=O)CCc1ccc2[nH]cc(C3CCN(C)CC3)c2c1 [Naratriptan HCl] | 97.1 | 103 | 105 | 108 | 103 | 103 | 97.6 | 111 |
| NC(=O)OCC(COC(N)=O)c1ccccc1 [Felbamate] | 101 | 106 | 96.3 | 110 | 110 | 107 | 105 | 110 |
| COC(=O)[C@@H]1CC2=CC(=O)CC[C@]2(C)[C@@]23O[C@@H]2C[C@@]2(C)[C@@H](CC[C@@]24CCC(=O)O4)[C@H]13 [Eplerenone] | 102 | 103 | 101 | 103 | 107 | 107 | 108 | 104 |
